Source: PubChem BioAssay (Tox21)
Inconclusive results are not listed. A call without a number means that no potency is given here. Active and inactive are the calls of the source. The call rests on the fitted dose curve; in most records, active means well fitted cell-killing curve with a large enough effect in the repeat runs; inconclusive means weak or mixed curves; inactive means flat fitted curve, though single readings scatter.

test: qHTS RealTime-Glo MT Cell Viability Assay in HepG2 cells - 16 hour (AID 1224885); settings: RealTime-Glo luminescence; series mostly up to 76.8 µM; further: nearly all actives have a fitted effect of over 50% in size
Description: U.S. Tox21 Program National Center for Advancing Translational Sciences [NCATS] NIH Chemical Genomics Center [NCGC] U.S. Environmental Protection Agency [EPA] National Institutes of Environmental Health Sciences [NIEHS] National Toxicology Program [NTP] U.S. Food and Drug Administration [FDA] Tox21 Assay Overview: Measure of cell viability is critical in the cell-base assay. Analysis of cell viability is necessary for the characterization of cell responses to cytotoxic drugs and environmental stress. A RealTime-Glo MT Cell Viability Assay to monitor cell viability in real time of continues cell culture during 40 hours of compound treatment was used to screen Tox21 10K library compounds in HepG2 cells. The RealTime-Glo MT Cell Viability Assay is a nonlytic, homogeneous, bioluminescent method to measure cell viability in real time using a simple, plate-based method. The assay involves adding NanoLuc luciferase and a cell-permeant prosubstrate to cells in culture. Viable cells reduce the proprietary prosubstrate to generate a substrate for NanoLuc luciferase. This substrate diffuses from cells into the surrounding culture medium, where it is rapidly used by the NanoLuc Enzyme to produce a luminescent signal. The signal correlates with the number of viable cells, making the assay well suited for cytotoxicity studies.
Tox21 Assay Protocol Summary: The mixture of HepG2 cell suspension and reagents were dispensed at 600cells/6 ul/well in 1536-well tissue culture treated black solid bottom plates using a Multidrop dispenser. After the assay plates were incubated at a 37 C/5% CO2 incubator for 5 hours, 23 nL of compounds dissolved in DMSO, positive and negative controls was transferred to the assay plate by a pintool work station. The plates were incubated at 37 C for 40 hours. The luminescence intensity were measured at 0h, 8h, 16h, 24h, 32h and 40h time points using ViewLux plate reader during compound treatment.
Potency means the concentration at half of the fitted maximal effect.

SMILES	Potency
Cn1cnc2c1c(=O)[nH]c(=O)n2C	inactive
CN(C)Cc1cc(CN(C)C)c(O)c(CN(C)C)c1	inactive
c1ccc2[nH]c(-c3cscn3)nc2c1	inactive
O=c1cc[nH]c(=O)[nH]1	inactive
C=C(C)OC(C)=O	inactive
CCCCC/C(C=O)=C\c1ccccc1	inactive
C/C=C/c1ccc(O)c(OC)c1	inactive
CCCCNC(=O)NS(=O)(=O)c1ccc(N)cc1	inactive
CCN(CC)CCOC(=O)c1ccc(N)cc1	inactive
CC(C)CC(C)CC(O)CC(C)C (stereo not given)	inactive
C=C(C)C(N)=O	inactive
O=C1OC(c2ccc(O)cc2)(c2ccc(O)cc2)c2ccccc21	inactive
CCCCCCCCOc1ccc(C(=O)c2ccccc2)c(O)c1	inactive
C=CCOC(=O)CC(C)C	inactive
CC(=O)c1ccc(S(=O)(=O)NC(=O)NC2CCCCC2)cc1	inactive
COCCOCCOC	inactive
Cc1cccc2ccccc12	inactive
Nc1cccc(N)c1	inactive
CCCCOCCOCCOC(C)=O	inactive
CC(C)(C)NCC(O)c1ccc(O)c(CO)c1 (stereo not given)	inactive

SMILES	Potency
NC(=O)c1ccc([N+](=O)[O-])cc1Cl	inactive
CC(C)(C)CC(C)(C)c1ccc(O)c(-n2nc3ccccc3n2)c1	inactive
NC(N)=NC(N)=NCCc1ccccc1	inactive
CC(=O)CCC(C)C	inactive
N[C@@H](Cc1c[nH]c2ccc(O)cc12)C(=O)O	inactive
NC(=O)N1c2ccccc2C=Cc2ccccc21	inactive
CCCCOC(=O)CCCCCCCCC(=O)OCCCC	inactive
COC1=CC(=O)C[C@@H](C)[C@]12Oc1c(Cl)c(OC)cc(OC)c1C2=O	inactive
C#C[C@]1(O)CC[C@H]2[C@@H]3CCc4cc(O)ccc4[C@H]3CC[C@@]21C	inactive
CCN1CCCC1=O	inactive
Oc1cccc(O)c1	inactive
COC(=O)c1ccc(C=O)cc1	inactive
Cc1ccc(O)c(-n2nc3ccccc3n2)c1	inactive
C[C@]12C[C@H](O)[C@H]3[C@@H](CCC4=CC(=O)CC[C@@]43C)[C@@H]1CC[C@@H]2C(=O)CO	inactive
CC1(C)O[C@@H]2[C@@H](CO[C@@]3(COS(N)(=O)=O)OC(C)(C)O[C@@H]23)O1	inactive
Cc1c(N(C)CS(=O)(=O)O)c(=O)n(-c2ccccc2)n1C	inactive
CO[C@H]1C=CO[C@@]2(C)Oc3c(C)c(O)c4c(O)c(c(/C=N/N5CCN(C)CC5)c(O)c4c3C2=O)NC(=O)/C(C)=C\C=C[C@H](C)[C@H](O)[C@@H](C)[C@@H](O)[C@@H](C)[C@H](OC(C)=O)[C@@H]1C	12.4 µM (active)
COc1cc(C=O)ccc1O	inactive
CCOC(=O)C(C)(C)Oc1ccc(Cl)cc1	inactive
CC(C)Cc1ccc(C(C)C(=O)O)cc1 (stereo not given)	inactive
